Results on 39 molecules are retold here after PubChem BioAssay (NCI).

The nature of assay [1]: NCI Yeast Anticancer Drug Screen. Data for the rad50 strain (AID 155).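 Further: 0% = growth of vehicle-only cultures of the same strain.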 The settings on record: S. cerevisiae rad50 strain growth inhibition; at 50.0 µM; active compounds read high. In a few lines: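 A DNA repair-deficient yeast mutant serves as the test organism; compound-induced growth inhibition is calculated against vehicle-treated cells.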
The nature of assay [2]: NCI Yeast Anticancer Drug Screen. Data for the mec2-1 strain (AID 157). The settings on record: S. cerevisiae mec2-1 strain, at 50.0 µM, active compounds read high. In a few lines: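 Compounds were applied to mec2-1 yeast cells. Their growth was then compared with that of vehicle-treated cultures to give growth inhibition.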
Assay [3] is described as follows: NCI Yeast Anticancer Drug Screen. Data for the sgs1 mgt1 strain (AID 161).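 Further: 0% = growth of cultures given vehicle only.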 The conditions noted are these: S. cerevisiae sgs1 mgt1 strain, at 50.0 µM, active compounds read high. Summed up: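 Compounds are added to genetically altered yeast, and growth is compared with cultures given vehicle alone to give percent inhibition.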
Assay [4] in a line: NCI Yeast Anticancer Drug Screen. Data for the cln2 rad14 strain (AID 165).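 Further: 0% = growth equal to vehicle treated cultures.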 The conditions noted are these: S. cerevisiae cln2 rad14 strain, at 50.0 µM, active compounds read high. Summed up:
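Strain: cln2 rad14 yeast, altered in cell cycle control and DNA damage repair. Read-out: growth inhibition vs vehicle.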

Assay [5] can be described thus: NCI Yeast Anticancer Drug Screen. Data for the bub3 strain (AID 167). The settings on record: S. cerevisiae bub3 mutant strain, at 50.0 µM, active compounds read high. In a few lines: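 Inhibition values come from growth of compound-treated mutant yeast normalised to vehicle-treated controls.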
A short description of assay [6]: NCI Yeast Anticancer Drug Screen. Data for the mlh1 rad18 strain (AID 175). The settings on record: S. cerevisiae mlh1 rad18 strain growth inhibition; at 50.0 µM; active compounds read high. Summed up:
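A repair-deficient yeast strain is exposed to test compound, and growth is scored relative to vehicle-treated controls.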

Each structure is given as a SMILES string. The panel holds about 79,000 compounds, 15% with a hit somewhere; the sample as a whole holds those more often. Values without a mark were called inactive. The source made the active and inactive calls. No stated cut-off is given here; in the data, active means growth inhibition above about 70%; inactive means the rest.

With `O=C1C2=C(c3ccccc31)C(c1ccc(Cl)cc1)N1C(=O)CCSC1=N2` (centres undefined), the growth inhibition in assay [1] is 24.7%; in assay [2] it was 10.6%; in assay [3], 1.9%; in assay [4] it was 8.25%; in assay [5], 27.1%; in assay [6] it was 25.3%.
Take `Nc1nc(-c2ccncc2)cc(-c2cc(-c3ccncc3)nc(N)n2)n1`: the growth inhibition in assay [1] is -7.7%; in assay [2] it was -0.25%; in assay [3], -8.65%; in assay [4], -21.9%; in assay [5] it was -12.3%; in assay [6], 10.3%.
`O=Cc1cccc2ccc3cccc(C(=O)O)c3c12`: the growth inhibition in assay [1] was 34%; in assay [2], 12%; in assay [3] it was 17.9%; in assay [4] it was 13.2%; in assay [5] it was 30.1%; in assay [6], -8.7%.
On to `CC(C)[C@@H]1CC[C@@H](C)C[C@H]1OC(=O)c1c2n(c3ccccc13)C[C@H]1OC(C)(C)O[C@@H]21`, for which the growth inhibition was 5.15% in assay [1]; -6.65% in assay [2]; 7.4% in assay [3]; 22.9% in assay [4]; 15.2% in assay [5]; -46.2% in assay [6].
As to `O=C1NC(=O)C(c2ccccc2)(c2ccsc2)N1` (centres undefined), the growth inhibition in assay [1] was 12.3%; in assay [2] it was -4.3%; in assay [3], 1.95%; in assay [4] it was 10.6%; in assay [5], 1%; in assay [6], 13.6%.
Consider `CC(=O)OCC(=O)COC(C)=O`, for which the growth inhibition in assay [1] is -4.95%; in assay [2] it was -6.35%; in assay [3] it was -8.4%; in assay [4] it was 8.5%; in assay [5], -2.2%; in assay [6], -8.55%.
Regarding `Cc1ccc(NC(=O)C(C)C)cc1`, the growth inhibition in assay [1] is -14%; in assay [2] it was -16.6%; in assay [3], -13.4%; in assay [4], -24.2%; in assay [5], -19.1%; in assay [6] it was -21.2%.
For the molecule `Cc1ccc(S(=O)(=O)NC(Cc2ccc(O)cc2)C(=O)O)cc1` (centres undefined), the growth inhibition in assay [1] is 1.5%; in assay [2], -8.4%; in assay [3], 5.25%; in assay [4], -57.2%; in assay [5] it was 12.6%; in assay [6] it was 35.5%.
On to `Cc1cc(=O)c2ccccc2o1`, for which the growth inhibition in assay [1] was -5.15%; in assay [2] it was -7.75%; in assay [3] it was -1.3%; in assay [4], -0.1%; in assay [5] it was -18.9%; in assay [6], -13.7%.
`CC12CCC(=O)C=C1CCC1C2C(O)CC2(C)C1CCC2(O)C(=O)COC(=O)C1C2C=CC(C2)C1C(=O)O` (centres undefined): the growth inhibition was 24.1% in assay [1]; 9.45% in assay [2]; 25% in assay [3]; 12.1% in assay [4]; -6.85% in assay [5]; 25.1% in assay [6].
Consider `Cc1cccc(-c2cc(=O)c3c(C)cc(C)nc3[nH]2)c1`, for which the growth inhibition in assay [1] is -2.1%; in assay [2] it was 2.7%; in assay [3] it was 21.9%; in assay [4] it was 24.8%; in assay [5] it was 24.1%; in assay [6] it was -39.4%.
Take `C#CC1(c2ccccc2)OCCO1`: the growth inhibition in assay [1] was 21.9%; in assay [2], 17.4%; in assay [3] it was 16.3%; in assay [4], 4.55%; in assay [5], -13.2%; in assay [6] it was 27.4%.
In the case of `O=C(O)/C=C\C(=O)Nc1ccc(N=Nc2ccccc2)cc1`, the growth inhibition was -34.6% in assay [1]; -39.9% in assay [2]; -7.95% in assay [3]; -3.65% in assay [4]; -18.8% in assay [5]; -2.9% in assay [6].
With `CCOC(=O)c1ccc(N(C=O)CCC(OCC)OCC)cc1`, the growth inhibition in assay [1] is -2.25%; in assay [2], -5.75%; in assay [3] it was 4.35%; in assay [4] it was -49.4%; in assay [5], 17.9%; in assay [6] it was -0.3%.
In the case of `c1cc(-c2cc(-c3cc(-c4ccncc4)n[nH]3)[nH]n2)ccn1`, the growth inhibition in assay [1] was 9.45%; in assay [2], -2.6%; in assay [3] it was 8.45%; in assay [4], 3.3%; in assay [5] it was -13.8%; in assay [6] it was 4.6%.
With `C=CCC(=O)OCc1cc2c(cc1Br)OCO2`, the growth inhibition is -26.8% in assay [1]; -17.2% in assay [2]; -8.35% in assay [3]; -10.6% in assay [4]; 54.5% in assay [5]; 5.85% in assay [6].
Consider `O=C1/C(=C/c2ccc(O)cc2)CCC/C1=C\c1ccc(O)cc1`, for which the growth inhibition was 3.9% in assay [1]; 1.85% in assay [2]; 5.2% in assay [3]; 23.1% in assay [4]; -7.05% in assay [5]; 1.45% in assay [6].
Consider `COc1ccccc1/C=C1\C(=O)N(C(=O)Cc2ccccc2)N=C1C`, for which the growth inhibition in assay [1] is -4.4%; in assay [2] it was -8.15%; in assay [3] it was -54.2%; in assay [4], -10.8%; in assay [5] it was -3.85%; in assay [6], -25.4%.
As to `Cc1ccc(CCS(=O)(=O)N=[N+]=[N-])cc1`, the growth inhibition in assay [1] is 1.45%; in assay [2], -11.8%; in assay [3], -8.95%; in assay [4], -53.8%; in assay [5], -20%; in assay [6], -3.4%.
In the case of `COc1cc(O)c2c(=O)c(OC)c(-c3ccc4c(c3)OCO4)oc2c1`, the growth inhibition in assay [1] was 4.6%; in assay [2], 6.2%; in assay [3], -9.85%; in assay [4], 2.35%; in assay [5] it was -24.2%; in assay [6] it was -44.4%.
Take `CCC(=O)C(=O)c1ccccc1`: the growth inhibition in assay [1] was -12.9%; in assay [2], -6.5%; in assay [3], -0.4%; in assay [4], -2.35%; in assay [5], -1.05%; in assay [6], 3.2%.
With `O=C1Nc2ccccc2C2Cc3c([nH]c4ccccc34)CC12` (centres undefined), the growth inhibition in assay [1] was 47%; in assay [2], 20.1%; in assay [3] it was 3.8%; in assay [4], 31.1%; in assay [5], 7.4%; in assay [6] it was 20.9%.
`CC(=O)Oc1cccc(OC(=O)Nc2ccc(C)c(NC(=O)Oc3cccc(OC(C)=O)c3)c2)c1`: the growth inhibition is 26.2% in assay [1]; 22.6% in assay [2]; 9.75% in assay [3]; 19.3% in assay [4]; -0.4% in assay [5]; 34.5% in assay [6].
In the case of `COc1cccc(CN2C(=O)NC(C)(C)C2O)c1` (centres undefined), the growth inhibition in assay [1] is -12.2%; in assay [2], 28.4%; in assay [3] it was 10.3%; in assay [4], -5.75%; in assay [5] it was 11.6%; in assay [6] it was 10.2%.
As to `O=C(NC(O)C(=O)O)c1ccc(Cl)cc1` (centres undefined), the growth inhibition is -10.9% in assay [1]; -10.9% in assay [2]; -6.2% in assay [3]; 17.3% in assay [4]; -6.4% in assay [5]; -27.9% in assay [6].
On to `Cc1oc2nc(N(C)C)nc(Cl)c2c1C`, for which the growth inhibition in assay [1] is 7.15%; in assay [2], 5.8%; in assay [3] it was 8.25%; in assay [4] it was 12.5%; in assay [5], 22.1%; in assay [6] it was -15%.
As to `Cc1cc2c(c3oc(C4(C)OC4C4OC4C)cc(=O)c13)C(=O)c1c(O)c(C3CC(C)(N(C)C)C(O)C(C)O3)cc(C3CC(N(C)C)C(O)C(C)O3)c1C2=O` (centres undefined), the growth inhibition was 88.6% (active) in assay [1]; 92.2% (active) in assay [2]; 90.7% (active) in assay [3]; 88.8% (active) in assay [4]; 89.2% (active) in assay [5]; 87.5% (active) in assay [6].
As for `CCCCN(CCCC)CC(O)c1cc(-c2ccc(Cl)cc2)nc2cc(OC)c(OC)cc12` (centres undefined), the growth inhibition in assay [1] was 99% (active); in assay [2], 99.6% (active); in assay [3], 99.7% (active); in assay [4], 98.8% (active); in assay [5] it was 51.8%; in assay [6] it was 69.9%.
`CCOc1ccc(C2=C/C(=C/c3cccs3)C(=O)O2)cc1`: the growth inhibition was 4.2% in assay [1]; -7.2% in assay [2]; -1.15% in assay [3]; -25.6% in assay [4]; 14.4% in assay [5]; -5.9% in assay [6].
`NC(=O)C(CCN1CCCCC1)c1ccccc1` (centres undefined): the growth inhibition is 27.2% in assay [1]; -7.35% in assay [2]; 7.75% in assay [3]; 9.5% in assay [4]; 5.45% in assay [5]; 24.8% in assay [6].
Take `CCC(=O)/C=C/c1ccccc1`: the growth inhibition was -1.55% in assay [1]; -14.2% in assay [2]; -22.1% in assay [3]; -23.9% in assay [4]; -34.5% in assay [5]; -47.6% in assay [6].
For the molecule `CC(C)CC(C)(CC(C)C)C(=O)O`, the growth inhibition is 9.95% in assay [1]; -7.75% in assay [2]; 7.8% in assay [3]; -1.5% in assay [4]; -1.3% in assay [5]; 11.8% in assay [6].
On to `Cc1ccc(-n2ncc3c(N)ncnc32)cc1`, for which the growth inhibition in assay [1] is 10.2%; in assay [2], 12.4%; in assay [3], 2.6%; in assay [4], -19%; in assay [5], -7.8%; in assay [6], -14.2%.
For the molecule `CC1(C)CCCc2c(-c3ccccc3)cc3c4ccccc4cc[n+]3c21`, the growth inhibition is -8.5% in assay [1]; -5.55% in assay [2]; -14.6% in assay [3]; -21.6% in assay [4]; -5% in assay [5]; -14.1% in assay [6].
With `O=c1cccc(CCc2ccccc2)[nH]1`, the growth inhibition was -8.85% in assay [1]; -9.35% in assay [2]; -9.6% in assay [3]; 0.6% in assay [4]; -0.55% in assay [5]; -16.4% in assay [6].
As for `CC1=NC(C(=O)O)CC1C` (centres undefined), the growth inhibition in assay [1] was 1.15%; in assay [2], 4%; in assay [3], -5.35%; in assay [4], -7.7%; in assay [5] it was 1.45%; in assay [6] it was -1.3%.
For `COc1cccc2c1C(=O)c1c(OC)c(CBr)cc(OC)c1C2=O`, the growth inhibition in assay [1] was 37.6%; in assay [2], 9.55%; in assay [3], 15.9%; in assay [4], -36.6%; in assay [5], -7.85%; in assay [6], 15.5%.
Regarding `Cc1cc(OC(=O)c2ccc(N)cc2)ccc1C1=NCC(C)S1` (centres undefined), the growth inhibition in assay [1] is 39%; in assay [2] it was 20%; in assay [3] it was 38%; in assay [4], -3.05%; in assay [5], 8.3%; in assay [6], 0.1%.
As to `Cc1ccc(S(=O)(=O)c2c(N)c3nc4ccccc4n3c3nc4ccccc4nc23)cc1`, the growth inhibition in assay [1] is 21.4%; in assay [2] it was -10.3%; in assay [3], -5.2%; in assay [4], 25.7%; in assay [5], -0.45%; in assay [6], 13.1%.
